Rows were chosen to be rich in hits. Some 21% of all compounds tested hit in one or more screens of this group.
Pf growth 48h = P. falciparum growth inhibition at 48 hours (one generation); P. falciparum luciferase growth in erythrocytes, 48 h; 310,000 compounds, 5.9% hits; AID 504832; Potency, µM (top dose mostly 28.7 µM), for the others: at the highest dose activity change, negative = inhibition, hits mostly inhibitors; further: potency means the concentration at half of the fitted maximal effect; on the % scale 0 is the no-effect control and ±100 the full control effect
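Luciferase-expressing P. falciparum in infected erythrocytes (2% hematocrit, 0.1% parasitemia final) in RPMI 1640/0.5% Albumax were exposed to compound for 48 hours at 37 C, 5% CO2; growth read as luminescence.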
Shiga toxin inh = blocks Shiga toxin action in Vero cells. Vero cells, Shiga toxin protein synthesis inhibition reporter. inhibition, % at 38.7 µM. 290,000 compounds, 9.2% hits. AID 2315; in the data active means inhibition mostly above about 28%, no sharp cut-off; inactive means mostly below about 43%; further: 0% is about no effect
CHX counter = affects cycloheximide protein synthesis inhibition readout, counter-screen | max response, % | cell reporter, cycloheximide protein synthesis inhibition counterscreen | 300,000 compounds, 12% hits; in the data active means max response mostly above about 13%, no sharp cut-off; inactive means mostly below about 14%; further: read at 38.3 µM for the half of the compounds with a filed dose; 0% is about no effect
Pf growth 96h = P. falciparum growth inhibition at 96 hour, primary screen for plastid delayed-death inhibitors | P. falciparum luciferase reporter growth, 96 h | Potency, µM (top dose mostly 28.7 µM), for inactives: at the top dose activity change, negative = inhibition, hits mostly inhibitors | 320,000 compounds, 6.9% hits; further: potency means the concentration at half of the fitted maximal effect; on the % scale 0 is the no-effect control and ±100 the full control effect
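Luminescence readout: decreased luciferase signal marks inhibited growth of reporter-expressing P. falciparum in infected red cells (2% hematocrit, 0.05% parasitemia final), exposed to compound two generations (96 h, 37 C, 5% CO2).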
NS1 function inh = blocks influenza NS1 protein function | 270,000 compounds, 0.4% hits | Potency, µM (highest dose often 46.1 µM), for inactives: at the top dose activity, positive = more growth; calls by dose curve; further: potency means the concentration at half of the fitted maximal effect; actives are rising curves; nearly all actives have a fitted effect of over 50% in size
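Compounds were scored for reversing the slow growth caused by influenza A NS1 in S. cerevisiae, measured by optical density at 600 nm. Assay medium contained 2% galactose at pH 6.0; NS1-free yeast of the same strain were the positive control.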
SARS PLP yeast = blocks SARS-CoV papain-like protease in a yeast assay; S. cerevisiae expressing SARS-CoV PLpro, growth rescue; Potency, µM (top dose mostly 32.9 µM), for the others: at the highest dose activity, positive = growth rescue, usual class: activators; 330,000 compounds, 0.19% hits; AID 485353; calls by dose curve; further: potency means the concentration at half of the fitted maximal effect; 0% is about no effect; nearly all actives have a fitted effect of over 55% in size
* hit, by the source's call; ? = inconclusive; . = not tested or not shown; [ ] = remark or other dose. Unless noted, the call rests on the fitted dose curve; in most records, active means well fitted inhibition curve with a large enough effect; inconclusive means small, poorly fitted or top-dose-only effect, or another doubt; inactive means no such curve, though single readings can be large or run the other way.

SMILES | Pf growth 48h | Shiga toxin inh | CHX counter | Pf growth 96h | NS1 function inh | SARS PLP yeast
O=[N+]([O-])c1ccc(Cl)cc1CNc1ccc(F)c(F)c1 | 3% | -8 | -1 | 8.3µM* | -36% | -16%
CCCCCC(=O)Nc1cccc(C2=NOC3(C2)C[C@H](C(N)=O)N(C(=O)c2ccccc2C(=O)c2ccccc2)C3)c1 (some centres not stated) | 9.3µM* | 2 | -2 | ? | -4% | -5%
CCCc1c(C(=O)N2CCN(c3ccccc3OC)CC2)cnn1-c1ccccc1 | -22% | 20 | 0 | -15% | -6% | -2%
CC1=Nc2cc(C(=O)N3CCC4(CC3)OCCO4)ccc2Sc2ccc(Cl)cc21 | ? | 28 | 14 | ? | 12% | 21%
C=CCC1(CC=C)CCCN1C(=O)CC1C(=O)NCCN1Cc1cccc(OC)c1OC (configuration not stated) | ? | -4 | 9 | 31% | 2% | -1%
O=C(O)c1cc(-c2ccc(Cl)c(Cl)c2)n(-c2ccc(F)cc2)n1 | . | 7 | -5 | 20% | 8% | 0%
CN(C)c1ccc2c(O)cc(=O)n(C)c2c1 | -4% | 31 | -1 | 5.2µM* | ? | -5%
c1ccc(CN2CCN(c3nc4ccccc4s3)CC2)cc1 | 117% | 96* | 53* | 132% | 0% | 0%
O=C(C1CCCN(c2ncnc3c2nc2n3CCCCC2)C1)N1CCN(c2ccccc2F)CC1 (configuration not stated) | ? | 7 | 4 | 10% | 22% | -7%
CN(C)c1ccc(C(=O)OCC(=O)c2ccc[nH]2)cc1 | . | . | . | . | . | -9%
O=[N+]([O-])c1ccc(/C=C/c2nc3ccc([N+](=O)[O-])cc3[nH]2)cc1 | 4.1µM* | 91* | 33* | -17% | 16% | 21%
O=C(OCC(=O)N1CCCC1=O)c1cc(Cl)ccc1O | 19% | . | . | -2% | . | .
CCC(NC(=O)c1cc(COc2cncc(Cl)c2)on1)c1ccc(C)cc1 (configuration not stated) | 53% | 17 | -2 | 5.2µM* | -39% | 8%
CN=C1S/C(=C\c2cc(C)n(-c3ccccc3F)c2C)C(=O)N1C | -82% | 96* | 44* | -41% | -34% | -33%
COc1cccc(N=C(N)N)c1 | -54% | -6 | -5 | -4% | . | -3%
CCNC(=O)COC(=O)c1csc2c1CCCC2 | 13% | 20 | 9 | 20% | -42% | -3%
CCCN(CCC)CCCNC(=S)Nc1ccc2nc(N3CCN(C)CC3)cc(C)c2c1 | -54% | -3 | -3 | ? | -8% | -5%
CC(C)(C)N=Cc1c(O)ccc2oc3c(c12)CCCC3 | 23%[0.00184 µM] | -6 | -1 | 7% | -57% | -1%
CCC(=O)Nc1nc2ccc(S(C)(=O)=O)cc2s1 | 15% | 25 | 14 | ? | 2% | 6%
Cn1c(=O)c2c(-c3ccccc3F)c3c(nc2n(C)c1=O)-c1ccccc1C3O (configuration not stated) | -21% | 10 | -2 | 0.23µM* | -4% | 4%
O=C(NCCCn1ccnc1)C(=O)NCC1OCCCN1S(=O)(=O)c1ccccc1 (configuration not stated) | 0% | -9 | 1 | -9% | -9% | -4%
COc1cc(C(=O)N/C(=C\c2cn(S(=O)(=O)N(C)C)c3ccccc23)C(=O)NCCCO)cc(OC)c1OC | ? | -21 | 7 | 8.3µM* | . | -1%
COc1ccccc1OCC(=O)Nc1ccncc1 | 53% | 22 | 10 | 0.52µM* | -4% | 0%
CC(C)/C=N/NC(=O)c1ccc(Cl)cc1 | 3% | 38 | 24* | 20% | -4% | -10%
COc1ccc(CCNC(=O)c2nc(-c3cccs3)no2)cc1OC | 1% | 7 | -2 | 3% | . | -1%
SMILES | Pf growth 48h | Shiga toxin inh | CHX counter | Pf growth 96h | NS1 function inh | SARS PLP yeast
COc1ccc(NC(=O)CN2C(=O)NC(C)(C3CC3)C2=O)c(OC)c1 (configuration not stated) | 7% | . | . | 23% | . | -15%
COc1cc(NC(=S)N2CCN(S(=O)(=O)c3ccc(C)cc3)CC2)cc(OC)c1 | ? | -18 | 14 | 10% | 9% | 2%
O=C(CSc1nnc2ccccn12)N1CCc2ccccc2C1 | 88% | 136* | 29* | 56% | -12% | 5%
C=C(C)C(=O)Nc1cccc(C2=NOC3(C2)C[C@H](C(N)=O)N(C(=O)c2ccccc2C(=O)c2ccccc2)C3)c1 (some centres not stated) | ? | 22 | -3 | 13µM* | -13% | 2%
COc1ccc(-n2nc(C(=O)NCC(=O)N3CCN(C)CC3)c3ccccc3c2=O)cc1OC | -8% | 19 | -1 | 130% | 2% | 13%
COc1ccc(CNC(=S)N/N=C/c2ccc(O)c(OC)c2)cc1 | 3% | 18 | -3 | -15% | 14% | 23%
CCC(=O)NCc1csc(-c2cccs2)n1 | 38% | 28 | 24* | 74% | -2% | -1%
CCCNC(=O)c1ccc(SC)cc1OC | 11% | 17 | 12 | ? | -20% | -5%
CCOc1ccccc1NC(=O)c1cc(-c2ccncc2)nc2c(Cl)cccc12 | 5.2µM* | 4 | -4 | -1% | 10% | 1%
N#C/C(=C(/O)CCl)c1nc(-c2ccccc2)cs1 | 24% | 52* | 21* | 0% | -2% | -1%
CCN(CC)c1ccc(NC(=O)COC(=O)c2cccs2)cc1 | . | 55* | 44* | 17% | -14% | 5%
O=C(c1cc(COc2ccc3c(c2)CCCC3)on1)N1CCCC1 | 24% | 51* | 47* | 4% | -28% | -4%
CC(C)(C)OC(=O)N1CCC(c2c(C(=O)NC3CC3)cnn2-c2ccc(Cl)cc2)CC1 | ? | 4 | 8 | 24% | 13% | -6%
O=C1Nc2ccccc2C12Nc1ccccc1-c1nc3ccccc3n12 (configuration not stated) | 0.74µM* | 4 | 4 | . | -24% | 3%
Cc1ccc(C)c(N2CCN(C(=O)Cc3c(C(=O)O)[nH]c4ccc(Cl)cc34)CC2)c1 | -1% | -3 | -2 | 25% | 0% | 0%
O=C(Nc1nc(-c2ccc(F)cc2)cs1)c1cccc(N2C(=O)CCC2=O)c1 | 4% | 18 | 16* | 39% | 11% | 6%
Cc1cccc(OCCSc2ncnc3nc[nH]c23)c1 | 23% | 21 | 15* | 120% | -2% | -18%

From PubChem BioAssay
